{"source": "PubChem BioAssay AID1159580", "about": "(chemical genetic matrix, 2015)", "experiment": "chemical genetic growth profiling, strain panel (AID 1159580);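 also: tested at 20 µM; growth read once vehicle control cultures reached saturation at 30 °C; 1 = growth at the plate median or of vehicle wells; lower values mean less growth of the strain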", "settings": "S. cerevisiae deletion strains, growth OD", "key": {"[1]": {"settings": "locus YAL013W, strain DEP1, stronger effect = lower value"}, "[2]": {"settings": "locus YBR229C, strain ROT2, stronger effect = lower value"}, "[3]": {"settings": "locus YCL061C, strain MRC1, stronger effect = lower value"}, "[4]": {"settings": "locus YDL101C, strain DUN1, stronger effect = lower value"}, "[5]": {"settings": "locus YDR150W, strain NUM1, stronger effect = lower value"}, "[6]": {"settings": "locus YEL061C, strain CIN8, stronger effect = lower value"}, "[7]": {"settings": "locus YGR078C, strain PAC10, stronger effect = lower value"}, "[8]": {"settings": "locus YHR030C, strain SLT2, stronger effect = lower value"}, "[9]": {"settings": "locus YHR087W, strain rtc3, stronger effect = lower value"}, "[10]": {"settings": "locus YJR043C, strain POL32, stronger effect = lower value"}, "[11]": {"settings": "locus YJR075W, strain HOC1, stronger effect = lower value"}, "[12]": {"settings": "locus YLR039C, strain RIC1, stronger effect = lower value"}, "[13]": {"settings": "locus YLR058C, strain SHM2 (second series), stronger effect = lower value"}, "[14]": {"settings": "locus YLR085C, strain ARP6, stronger effect = lower value"}, "[15]": {"settings": "locus YLR262C, strain YPT6, stronger effect = lower value"}, "[16]": {"settings": "locus YML094W, strain GIM5, stronger effect = lower value"}, "[17]": {"settings": "locus YMR219W, strain ESC1, stronger effect = lower value"}, "[18]": {"settings": "locus YMR263W, strain SAP30, stronger effect = lower value"}, "[19]": {"settings": "locus YMR307W, strain GAS1, stronger effect = lower value"}, "[20]": {"settings": "locus YNL153C, strain GIM3, stronger effect = lower value"}, "[21]": {"settings": "locus YNL298W, strain CLA4 (second series), stronger effect = lower value"}, "[22]": {"settings": "locus YNL322C, strain KRE1, stronger effect = lower value"}, "[23]": {"settings": "locus YNR030W, strain Alg12, stronger effect = lower value"}, "[24]": {"settings": "locus YOL006C, strain TOP1, stronger effect = lower value"}, "[25]": {"settings": "locus YPL055C, strain LGE1, stronger effect = lower value"}, "[26]": {"settings": "locus YPL241C, strain CIN2, stronger effect = lower value"}, "[27]": {"settings": "locus YPR135W, strain CTF4, stronger effect = lower value"}, "[28]": {"settings": "locus YDL134C, strain PPH21, stronger effect = lower value"}, "[29]": {"settings": "locus YKL190W, strain CNB1, stronger effect = lower value"}}, "note": "About 2,000 (36%) of roughly 5,500 compounds were called active. Inconclusive results (about 18%) are left out. The list shows a part of the results. Values without a mark were called inactive. Rule as the data show it: active = normalized growth mostly below about 0.91 (no sharp cut-off); inconclusive = no clear call, values can overlap the other calls; inactive = mostly above about 0.92."}
{"compound": "COC(=O)C1=C(C)NC(C)=C(C(=O)OC)C1c1ccc(-c2ccsc2C(=O)OC)o1", "values": [{"measurement": "normalized growth", "setting": "[1]", "result": 1}, {"measurement": "normalized growth", "setting": "[2]", "result": 1}, {"measurement": "normalized growth", "setting": "[3]", "result": 0.989}, {"measurement": "normalized growth", "setting": "[4]", "result": 1}, {"measurement": "normalized growth", "setting": "[5]", "result": 0.941}, {"measurement": "normalized growth", "setting": "[6]", "result": 1.03}, {"measurement": "normalized growth", "setting": "[7]", "result": 0.994}, {"measurement": "normalized growth", "setting": "[8]", "result": 1.05}, {"measurement": "normalized growth", "setting": "[9]", "result": 0.985}, {"measurement": "normalized growth", "setting": "locus YJL187C, strain SWE1, stronger effect = lower value", "result": 1.01}, {"measurement": "normalized growth", "setting": "[10]", "result": 0.994}, {"measurement": "normalized growth", "setting": "[11]", "result": 0.946}, {"measurement": "normalized growth", "setting": "[12]", "result": 1.05}, {"measurement": "normalized growth", "setting": "[13]", "result": 0.999}, {"measurement": "normalized growth", "setting": "[14]", "result": 0.992}, {"measurement": "normalized growth", "setting": "[15]", "result": 0.999}, {"measurement": "normalized growth", "setting": "[16]", "result": 1.01}, {"measurement": "normalized growth", "setting": "[17]", "result": 1}, {"measurement": "normalized growth", "setting": "[18]", "result": 1}, {"measurement": "normalized growth", "setting": "[19]", "result": 0.968}, {"measurement": "normalized growth", "setting": "[20]", "result": 0.99}, {"measurement": "normalized growth", "setting": "[21]", "result": 1.06}, {"measurement": "normalized growth", "setting": "[22]", "result": 0.991}, {"measurement": "normalized growth", "setting": "[23]", "result": 1.02}, {"measurement": "normalized growth", "setting": "[24]", "result": 1.06}, {"measurement": "normalized growth", "setting": "[25]", "result": 0.898}, {"measurement": "normalized growth", "setting": "[26]", "result": 0.862}, {"measurement": "normalized growth", "setting": "[27]", "result": 1}]}
{"compound": "CCOC(=O)Nc1ccsc1C(=O)OC", "values": [{"measurement": "normalized growth", "setting": "[1]", "result": 0.997}, {"measurement": "normalized growth", "setting": "[2]", "result": 1}, {"measurement": "normalized growth", "setting": "[3]", "result": 0.999}, {"measurement": "normalized growth", "setting": "[4]", "result": 0.988}, {"measurement": "normalized growth", "setting": "[28]", "result": 1}, {"measurement": "normalized growth", "setting": "[5]", "result": 0.975}, {"measurement": "normalized growth", "setting": "[6]", "result": 0.974}, {"measurement": "normalized growth", "setting": "[7]", "result": 0.986}, {"measurement": "normalized growth", "setting": "[8]", "result": 1}, {"measurement": "normalized growth", "setting": "[9]", "result": 1}, {"measurement": "normalized growth", "setting": "[10]", "result": 1}, {"measurement": "normalized growth", "setting": "[11]", "result": 0.986}, {"measurement": "normalized growth", "setting": "[29]", "result": 1}, {"measurement": "normalized growth", "setting": "[12]", "result": 0.983}, {"measurement": "normalized growth", "setting": "[13]", "result": 1}, {"measurement": "normalized growth", "setting": "[14]", "result": 0.988}, {"measurement": "normalized growth", "setting": "[15]", "result": 0.996}, {"measurement": "normalized growth", "setting": "[16]", "result": 0.985}, {"measurement": "normalized growth", "setting": "[17]", "result": 1}, {"measurement": "normalized growth", "setting": "[18]", "result": 1.02}, {"measurement": "normalized growth", "setting": "[19]", "result": 1.07}, {"measurement": "normalized growth", "setting": "[20]", "result": 0.987}, {"measurement": "normalized growth", "setting": "[21]", "result": 1.02}, {"measurement": "normalized growth", "setting": "[22]", "result": 0.983}, {"measurement": "normalized growth", "setting": "[23]", "result": 1.01}, {"measurement": "normalized growth", "setting": "[25]", "result": 0.981}, {"measurement": "normalized growth", "setting": "[26]", "result": 1.08}, {"measurement": "normalized growth", "setting": "[27]", "result": 0.947}]}
{"compound": "COC(=O)c1sccc1-c1ccc(C(C)=O)o1", "values": [{"measurement": "normalized growth", "setting": "[1]", "result": 0.956}, {"measurement": "normalized growth", "setting": "[2]", "result": 0.975}, {"measurement": "normalized growth", "setting": "[4]", "result": 0.953}, {"measurement": "normalized growth", "setting": "[28]", "result": 0.974}, {"measurement": "normalized growth", "setting": "[5]", "result": 0.982}, {"measurement": "normalized growth", "setting": "[6]", "result": 0.949}, {"measurement": "normalized growth", "setting": "[7]", "result": 0.947}, {"measurement": "normalized growth", "setting": "[8]", "result": 0.722}, {"measurement": "normalized growth", "setting": "[9]", "result": 0.97}, {"measurement": "normalized growth", "setting": "[10]", "result": 0.977}, {"measurement": "normalized growth", "setting": "[11]", "result": 0.956}, {"measurement": "normalized growth", "setting": "[29]", "result": 0.976}, {"measurement": "normalized growth", "setting": "[12]", "result": 0.945}, {"measurement": "normalized growth", "setting": "[13]", "result": 0.965}, {"measurement": "normalized growth", "setting": "[14]", "result": "0.751 (active)"}, {"measurement": "normalized growth", "setting": "[15]", "result": 0.961}, {"measurement": "normalized growth", "setting": "[16]", "result": 0.898}, {"measurement": "normalized growth", "setting": "[17]", "result": 0.978}, {"measurement": "normalized growth", "setting": "[18]", "result": 0.977}, {"measurement": "normalized growth", "setting": "[20]", "result": 0.982}, {"measurement": "normalized growth", "setting": "[21]", "result": 0.841}, {"measurement": "normalized growth", "setting": "[22]", "result": "0.935 (active)"}, {"measurement": "normalized growth", "setting": "[23]", "result": "0.885 (active)"}, {"measurement": "normalized growth", "setting": "[24]", "result": "0.727 (active)"}, {"measurement": "normalized growth", "setting": "[25]", "result": 0.974}, {"measurement": "normalized growth", "setting": "[26]", "result": 0.891}, {"measurement": "normalized growth", "setting": "[27]", "result": 0.773}]}
